Measured values from PubChem BioAssay AID1159580 (chemical genetic matrix, 2015).
Values joined by “and” are separate entries in the source; they are usually repeats but may differ in a detail not shown here. Equal values may be shown once. In all, about 5,500 compounds went through this assay and about 2,000 (36%) were called active. Another 18% or so got no clear call; they are omitted. Cut-off read from the data, not from the text of the source: active = normalized growth mostly below about 0.91 (no sharp cut-off); inconclusive = no clear call, values can overlap the other calls; inactive = mostly above about 0.92. This is one part of the list.

Test: chemical genetic growth profiling, strain panel (AID 1159580);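 note: tested at 20 µM; growth read once vehicle control cultures reached saturation at 30 °C; 1 = growth at the plate median or of vehicle wells; lower values mean less growth of the strain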
Conditions: S. cerevisiae deletion strains, growth OD
[1] = locus YAL013W, strain DEP1, stronger effect = lower value

Measured: normalized growth

Nc1ncnc2c1ncn2C1C[C@H](O)[C@@H](CO)O1 (stereo partly specified)
active: locus YLR113W, strain HOG1, stronger effect = lower value 0.845
0.995 (inactive) and 0.849 (active): locus YHR030C, strain SLT2, stronger effect = lower value
inactive: [1] 0.998 | locus YAL021C, strain ccr4, stronger effect = lower value 1.03 | locus YAL026C, strain drs2, stronger effect = lower value 1.02 | locus YAL030W, strain snc1, stronger effect = lower value 1.01 | locus YBL061C, strain skt5, stronger effect = lower value 1.01 | locus YBR009C, strain hhf1, stronger effect = lower value 1.02 | locus YBR021W, strain FUR4, stronger effect = lower value 1.02 | locus YBR023C, strain chs3, stronger effect = lower value 1 | locus YBR171W, strain sec66, stronger effect = lower value 1.03 | locus YBR229C, strain ROT2, stronger effect = lower value 0.962 | locus YBR231C, strain swc5, stronger effect = lower value 1.01 | locus YBR279W, strain paf1, stronger effect = lower value 1.01 | locus YCL011C, strain gbp2, stronger effect = lower value 1.02 | locus YCL016C, strain dcc1, stronger effect = lower value 1.01 | locus YCL029C, strain bik1, stronger effect = lower value 0.998 | locus YCL061C, strain MRC1, stronger effect = lower value 1.02 | locus YCL069W, strain vba3, stronger effect = lower value 1.01 | locus YCR088W, strain abp1, stronger effect = lower value 1.01 | locus YDL005C, strain med2, stronger effect = lower value 1.02 | locus YDL035C, strain GPR1, stronger effect = lower value 0.99 | locus YDL040C, strain nat1, stronger effect = lower value 1.01 | locus YDL074C, strain BRE1, stronger effect = lower value 1.01 | locus YDL101C, strain DUN1, stronger effect = lower value 0.99 | locus YDL185W, strain tfp1, stronger effect = lower value 0.986 | locus YDL192W, strain arf1, stronger effect = lower value 1 | locus YDR001C, strain nth1, stronger effect = lower value 1.01 | locus YDR069C, strain doa4, stronger effect = lower value 1.02 | locus YDR101C, strain arx1, stronger effect = lower value 1.04 | locus YDR137W, strain rgp1, stronger effect = lower value 1.02 | locus YDR159W, strain sac3, stronger effect = lower value 1.03 | locus YDR162C, strain NBP2, stronger effect = lower value 0.984 | locus YDR195W, strain ref2 0.994 | locus YDR297W, strain sur2, stronger effect = lower value 1.01 | locus YDR318W, strain mcm21, stronger effect = lower value 0.968 | locus YDR334W, strain swr1, stronger effect = lower value 1.01 | locus YDR335W, strain msn5, stronger effect = lower value 1 | locus YDR388W, stronger effect = lower value 0.993 | locus YDR392W, strain spt3, stronger effect = lower value 1.01 | locus YDR502C, strain sam2, stronger effect = lower value 0.991 | locus YEL003W, strain gim4, stronger effect = lower value 1.02 | locus YEL037C, strain rad23, stronger effect = lower value 1 | locus YEL061C, strain CIN8 (second series), stronger effect = lower value 1.02 | locus YEL061C, strain CIN8, stronger effect = lower value 1 | locus YER015W, strain faa2, stronger effect = lower value 1.01 | locus YER016W, strain bim1, stronger effect = lower value 1.02 | locus YER110C, stronger effect = lower value 0.993 | locus YER111C, strain swi4, stronger effect = lower value 1.02 | locus YER155C, strain BEM2 (second series), stronger effect = lower value 1.03 | locus YER155C, strain BEM2, stronger effect = lower value 0.998 | locus YER167W, strain BCK2, stronger effect = lower value 0.996 | locus YFR010W, strain ubp6, stronger effect = lower value 1.01 | locus YGL078C, strain dbp3, stronger effect = lower value 0.997 | locus YGL086W, strain mad1, stronger effect = lower value 1.06 | locus YGL167C, strain pmr1, stronger effect = lower value 1.02 | locus YGL173C, strain kem1, stronger effect = lower value 1.02 | locus YGL227W, strain vid30, stronger effect = lower value 1.01 | locus YGL240W, strain doc1, stronger effect = lower value 1.02 | locus YGL248W, strain PDE1, stronger effect = lower value 0.981 | locus YGL253W, strain hxk2, stronger effect = lower value 1.02 | locus YGR135W, strain pre9, stronger effect = lower value 0.98 | locus YGR252W, strain gcn5, stronger effect = lower value 0.953 | locus YHR013C, strain ard1, stronger effect = lower value 1.01 | locus YHR027C, strain rpn1, stronger effect = lower value 1 | locus YHR079C, strain IRE1 (second series), stronger effect = lower value 0.99 | locus YHR079C, strain IRE1, stronger effect = lower value 0.872 | locus YHR094C, strain hxt1, stronger effect = lower value 0.987 | locus YHR129C, strain ARP1, stronger effect = lower value 0.989 | locus YHR142W, strain chs7, stronger effect = lower value 1.02 | locus YHR200W, strain rpn10, stronger effect = lower value 0.987 | locus YIL066C, strain RNR3, stronger effect = lower value 0.986 | locus YIL073C, strain SPO22, stronger effect = lower value 0.994 | locus YIL125W, strain kgd1, stronger effect = lower value 0.994 | locus YIR030C, strain dcg1, stronger effect = lower value 0.991 | locus YJL092W, strain hpr5, stronger effect = lower value 1.01 | locus YJL095W, strain BCK1 (second series), stronger effect = lower value 1.01 | locus YJL095W, strain BCK1, stronger effect = lower value 0.989 and 0.886 | locus YJL115W, strain asf1, stronger effect = lower value 1.01 | locus YJL129C, strain trk1, stronger effect = lower value 1.03 | locus YJL134W, strain LCB3, stronger effect = lower value 0.996 | locus YJL154C, strain vps35, stronger effect = lower value 1.02 | locus YJL164C, strain tpk1, stronger effect = lower value 1.01 | locus YJL166W, strain qcr8, stronger effect = lower value 1.03 | locus YJL168C, strain set2, stronger effect = lower value 0.995 | locus YJL187C, strain SWE1 (second series), stronger effect = lower value 0.99 | locus YJL187C, strain SWE1, stronger effect = lower value 1.01 | locus YJR043C, strain POL32, stronger effect = lower value 0.996 | locus YJR066W, strain TOR1, stronger effect = lower value 0.853 | locus YKL009W, strain mrt4, stronger effect = lower value 0.987 | locus YKL068W, stronger effect = lower value 0.991 | locus YKL085W, strain MDH1 (second series), stronger effect = lower value 0.997 | locus YKL085W, strain MDH1, stronger effect = lower value 0.997 | locus YKL160W, strain elf1, stronger effect = lower value 1.01 | locus YKL190W, strain CNB1, stronger effect = lower value 0.993 | locus YKR001C, strain vps1, stronger effect = lower value 1.01 | locus YKR026C, strain gcn3, stronger effect = lower value 1.02 | locus YKR091W, strain srl3, stronger effect = lower value 1.01 | locus YLL001W, strain dnm1, stronger effect = lower value 1.02 | locus YLL026W, stronger effect = lower value 1.01 | locus YLL041C, strain sdh2, stronger effect = lower value 1.02 | locus YLR027C, strain aat2, stronger effect = lower value 1.02 | locus YLR039C, strain RIC1, stronger effect = lower value 1.04 | locus YLR058C, strain SHM2, stronger effect = lower value 0.985 | locus YLR102C, strain apc9, stronger effect = lower value 0.999 | locus YLR221C, strain rsa3, stronger effect = lower value 1.01 | locus YLR258W, strain gsy2, stronger effect = lower value 1.01 | locus YLR262C, strain YPT6 (second series), stronger effect = lower value 0.998 | locus YLR262C, strain YPT6, stronger effect = lower value 1.04 | locus YLR268W, strain sec22, stronger effect = lower value 1.04 | locus YLR320W, strain mms22, stronger effect = lower value 1.03 | locus YLR330W, strain CHS5, stronger effect = lower value 0.994 | locus YLR342W, strain FKS1 (second series), stronger effect = lower value 1.02 | locus YLR342W, strain FKS1, stronger effect = lower value 1.03 | locus YLR357W, strain rsc2, stronger effect = lower value 1.01 | locus YLR370C, strain arc18, stronger effect = lower value 1.02 | locus YLR371W, strain rom2, stronger effect = lower value 0.98 | locus YLR384C, strain iki3, stronger effect = lower value 1.01 | locus YLR418C, strain cdc73, stronger effect = lower value 0.966 | locus YML016C, strain PPZ1, stronger effect = lower value 0.997 | locus YML032C, strain rad52, stronger effect = lower value 0.966 | locus YML120C, strain ndi1, stronger effect = lower value 1.01 | locus YML124C, strain tub3, stronger effect = lower value 0.99 | locus YMR058W, strain fet3, stronger effect = lower value 1.02 | locus YMR078C, strain ctf18, stronger effect = lower value 0.993 | locus YMR125W, strain sto1, stronger effect = lower value 1.01 | locus YMR129W, stronger effect = lower value 1.01 | locus YMR205C, strain PFK2, stronger effect = lower value 1.05 | locus YMR223W, strain ubp8, stronger effect = lower value 0.986 | locus YMR231W, strain pep5, stronger effect = lower value 0.991 | locus YMR307W, strain GAS1, stronger effect = lower value 0.988 | locus YNL067W, strain RPL9B, stronger effect = lower value 0.995 | locus YNL071W, strain lat1, stronger effect = lower value 1.02 | locus YNL153C, strain GIM3, stronger effect = lower value 0.987 | locus YNL183C, strain NPR1, stronger effect = lower value 0.855 | locus YNL209W, strain ssb2, stronger effect = lower value 1.01 | locus YNL233W, strain BNI4, stronger effect = lower value 1 | locus YNL248C, strain rpa49, stronger effect = lower value 1.01 | locus YNL250W, strain rad50, stronger effect = lower value 0.987 | locus YNL271C, strain bni1, stronger effect = lower value 0.992 | locus YNL298W, strain CLA4, stronger effect = lower value 0.989 | locus YNL307C, strain MCK1, stronger effect = lower value 1.01 | locus YNL322C, strain KRE1 (second series), stronger effect = lower value 1.02 | locus YNR049C, strain mso1, stronger effect = lower value 1.01 | locus YNR052C, strain pop2, stronger effect = lower value 0.985 | locus YOL012C, strain htz1 0.909 | locus YOL147C, strain pex11, stronger effect = lower value 0.995 | locus YOR001W, strain rrp6, stronger effect = lower value 1.02 | locus YOR061W, strain CKA2, stronger effect = lower value 0.967 | locus YOR069W, strain VPS5, stronger effect = lower value 1 | locus YOR070C, strain gyp1, stronger effect = lower value 0.999 | locus YOR080W, strain dia2, stronger effect = lower value 1.02 | locus YOR083W, strain WHI5, stronger effect = lower value 1.01 | locus YOR106W, strain vam3, stronger effect = lower value 1.01 | locus YOR136W, strain idh2, stronger effect = lower value 1 | locus YOR144C, strain elg1, stronger effect = lower value 0.988 | locus YOR184W, strain ser1, stronger effect = lower value 0.988 | locus YOR231W, strain MKK1, stronger effect = lower value 0.873 | locus YOR265W, strain rbl2, stronger effect = lower value 0.987 | locus YOR270C, strain vph1, stronger effect = lower value 1.03 | locus YOR290C, strain snf2, stronger effect = lower value 1.02 | locus YOR316C, strain cot1, stronger effect = lower value 0.994 | locus YPL051W, strain arl3, stronger effect = lower value 1.01 | locus YPL078C, strain atp4, stronger effect = lower value 1.01 | locus YPL106C, strain sse1, stronger effect = lower value 1.02 | locus YPL240C, strain hsp82, stronger effect = lower value 1 | locus YPL256C, strain CLN2, stronger effect = lower value 0.911 | locus YPR119W, strain clb2, stronger effect = lower value 0.993 | locus YPR141C, strain kar3, stronger effect = lower value 0.988 | locus YPR163C, strain tif3, stronger effect = lower value 1 | locus YPR167C, strain met16, stronger effect = lower value 0.989 | strain wtn01, stronger effect = lower value 1.03

O=c1[nH]c(=O)n([C@H]2C[C@H](O)[C@@H](CO)O2)cc1Br
inactive: [1] 1 | locus YAL040C, strain CLN3, stronger effect = lower value 1.08 | locus YDR363W, strain ESC2, stronger effect = lower value 1.01 | locus YER002W, strain NOP16, stronger effect = lower value 1.01 | locus YNL175C, strain NOP13, stronger effect = lower value 1 | locus YNL197C, strain WHI3, stronger effect = lower value 1 | locus YNL224C, strain SQS1, stronger effect = lower value 1 | locus YNL322C, strain KRE1, stronger effect = lower value 1.02 | locus YOR083W, strain WHI5 (second series), stronger effect = lower value 0.991
